Screens (PubChem BioAssay)
NOD2 RIPK2 PPI = NOD2-RIPK2 binding disruptors in cells, primary screen, fluorescence, CHO cells, BLA complementation. Receptor-interacting serine/threonine-protein kinase 2 (Homo sapiens), O43353. CCF4 ratio. inhibition, % at 4.98 µM. 360,000 tested, 0.38% active; in the data active = inhibition above about 21%;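 also: 0% = vehicle only and 100% = reference blocker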
Target sequence (O43353 whole entry, looked up): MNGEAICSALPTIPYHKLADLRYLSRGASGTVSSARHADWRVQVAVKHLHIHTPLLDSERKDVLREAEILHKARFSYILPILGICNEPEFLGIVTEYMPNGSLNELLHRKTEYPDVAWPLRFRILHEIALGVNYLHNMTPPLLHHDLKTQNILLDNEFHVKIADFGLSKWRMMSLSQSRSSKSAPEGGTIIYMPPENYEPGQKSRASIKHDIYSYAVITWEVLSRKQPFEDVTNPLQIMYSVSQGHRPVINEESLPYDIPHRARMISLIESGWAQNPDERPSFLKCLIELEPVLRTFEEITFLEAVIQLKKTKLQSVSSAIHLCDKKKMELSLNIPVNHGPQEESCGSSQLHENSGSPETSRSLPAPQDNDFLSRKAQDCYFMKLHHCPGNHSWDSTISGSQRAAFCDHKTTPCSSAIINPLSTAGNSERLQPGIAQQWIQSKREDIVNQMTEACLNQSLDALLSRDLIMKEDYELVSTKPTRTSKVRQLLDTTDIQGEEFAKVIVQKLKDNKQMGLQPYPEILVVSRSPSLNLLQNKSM
Beta2AR agonist = beta2AR agonists driving receptor internalization, primary screen, cell-based, FAP fluorogen, flow cytometry. 340,000 tested, 0.43% active. Am2.2-beta2AR cells. AID 504454, 2011. Beta-2 adrenergic receptor (Homo sapiens), P07550. response, % (concentration not given with the values);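 active = response above a set limit, near 3 SD of response in nonfluorescent compounds, cut at about 42% in these data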
ABHD5-PLIN5 inh = ABHD5-PLIN5 interaction inhibitors, primary screen, cell lysate, split luciferase complementation, luminescence | Perilipin-5 (Homo sapiens) + 1-acylglycerol-3-phosphate O-acyltransferase ABHD5 (Homo … | Split G. princeps luciferase complementation, 4 h | inhibition, % at 4 µM | 360,000 tested, 0.78% active | AID 602281, 2012;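 active = inhibition above the mean inhibition across every tested compound plus 3 SD, cut at about 22% in these data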;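 also: 0% = DMSO only wells and the 100% control is not disclosed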
NTR1 ag = agonists of human NTR1, primary screen, imaging, U2OS cells, beta-arrestin-GFP, high content; AID 493036, 2011; NTR1-U2OS beta-arrestin-GFP spot imaging, agonist mode; activation, % at 20 µM; 330,000 tested, 0.17% active;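 active = activation at or above 40% of the spot to cytoplasm intensity ratio, with at least 20 cells analyzed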;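 also: 0% = DMSO without peptide and 100% = 100 nM NTR1 peptide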
TLR4-MyD88 BLA = inhibitors of TLR4-MyD88 association in cells, primary screen, cell-based, HeLa CL3-4, BLA complementation, FRET ratio; 200,000 tested, 0.18% active; Toll-like receptor 4 (Homo sapiens) + Myeloid differentiation primary response protein …; HeLa CL3-4 TLR4/MyD88 BLA complementation; AID 861, 2007; inhibition, % at 8.4 µM; in the data active = inhibition above about 25%;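 also: 0% = vehicle and 100% = reference inhibitor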
TLR9-MyD88 inh = inhibitors of TLR9-MyD88 association in cells, primary screen, cell-based, CHO, BLA complementation, fluorescence. 340,000 tested, 0.21% active. inhibition, % at 4.98 µM. CCF4 FRET ratio. Toll-like receptor 9 (Homo sapiens) + Myeloid differentiation primary response protein …. AID 504734, 2011;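 active = inhibition above the mean over all tested compounds plus 3 SD, cut at about 21% in these data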;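 also: 0% = DMSO only wells and 100% = clavulanate BLA inhibitor control wells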
B2AR ag CP1 = beta2AR agonists via receptor internalization, confirmation, cell-based, FAP fluorogen, flow cytometry, single point, cherry pick 1; shares compounds with Beta2AR agonist; Am2.2-beta2AR cells, FAP surface receptor; active compounds read low; percent response (surface receptor), % at 10 µM; 1,100 tested, 25% active;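 active = surface receptor percent response at or below 58%, roughly 3 SD from nonfluorescent compounds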
B2AR FAP counter = flagged in Am2.2 fluorescence counterscreen for beta-2AR agonists. 1,100 tested, under 10 active. Am2.2 cells, FAP fluorogen flow cytometry; active compounds read low. shares compounds with Beta2AR agonist. calls only at 10 µM;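 active = percent response below a set limit in fluorescence channel 1 and below 50% in channel 8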
An asterisk follows results filed as active; i = inactive; nt = not tested or not shown. In the library only some 1.5% were active in any assay of this set; here they are far more common.

SMILES	NOD2 RIPK2 PPI	Beta2AR agonist	ABHD5-PLIN5 inh	NTR1 ag	TLR4-MyD88 BLA	TLR9-MyD88 inh	B2AR ag CP1	B2AR FAP counter
O=C(N/N=C/c1c[nH]c2ccccc12)c1ccc(Br)cc1	3	6	-1	3	nt	-3	nt	nt
COC(=O)c1ccc(N2CCN(C)CC2)c(NC(=O)c2sc3ccccc3c2Cl)c1	5	71*	8	nt	nt	-8	82	i
CC(O)(c1ccccc1)c1nc(-c2cccc(C#N)c2)cs1 (centres undefined)	-3	nt	3	nt	nt	nt	nt	nt
COc1cccc(C(=O)N=c2sc3c(C)ccc(OC)c3n2C)c1	1	-10	11	10	nt	8	nt	nt
Cc1ccc(C(=O)COC(=O)COc2ccccc2[N+](=O)[O-])s1	-13	-4	-3	1	nt	-10	nt	nt
COc1ccc(NC(=O)C2(C)CCN2C(=O)c2ccccc2CCc2ccccc2)cc1OC (centres undefined)	-2	nt	-3	nt	nt	nt	nt	nt
CC(C)(C)C(=O)Nc1ccccc1N1CCN(c2ccc(F)cc2)CC1	-9	67*	13	4	nt	5	105	i
CC(=NOC(=O)c1ccc(I)cc1)c1nccs1	-15	nt	1	nt	nt	nt	nt	nt
O=C(Cn1nnc(-c2ccccc2)n1)Nc1ccccc1N1CCOCC1	-11	-19	0	3	-4	-6	43*	i
CCCc1cc(Nc2cccc(OCC)c2)n2ncnc2n1	-9	49*	6	1	0	-3	136	i
O=C1NC[C@H](CCCCN2C[C@H](Cc3ccc(O)cc3)N(CCC3CCCCC3)C(=O)C2=O)N(CCC2CCCCC2)C1=O	-2	nt	3	nt	nt	nt	nt	nt
CC(=O)Nc1cc(C(=O)OC(C(=O)c2ccccc2)c2ccccc2)ccc1C (centres undefined)	-7	121*	4	3	0	-11	22*	i
Cc1ccc(NC(=S)NNC(C)(C)C)cc1	-6	1	-4	1	nt	-2	103	i
COc1ccc(CNCCC(c2ccc(F)cc2)c2ccc(OC)cc2)cc1 (centres undefined)	9	35	13	7	-1	-12	88	i
CCCCCCCCN1C(=O)[C@H](CC(=O)N2CCC(c3ccccc3)CC2)C[C@@]2(C(=O)OC)CC(C)(C)CC=C12	-6	nt	-3	nt	nt	nt	nt	nt
COc1ccc(-c2cnc3c(NC(C)=O)cc(-c4ccc(C(=O)N5CCOCC5)cc4)cn23)cc1OC	1	nt	-7	nt	nt	nt	nt	nt
CCN(CC)CCN(C(=O)/C=C/c1cccs1)c1nc2ccc(F)cc2s1	-9	3	0	6	nt	-7	nt	nt
CCn1cc(C(=O)O)c(=O)c2cc(F)c(N3CCN(S(=O)(=O)c4ccc(NC(C)=O)cc4)CC3)cc21	-2	56*	6	1	-17	-6	76	i
CN(CC(=O)N1CCN(c2ccc(F)cc2)CC1)S(=O)(=O)c1ccc(F)cc1	-4	-3	-4	4	-13	1	120	i
CC(=O)Nc1ccc2c(c1)C(=O)c1ccccc1C2=O	-3	2	-2	-2	7	-11	nt	nt
O=C(Nc1nnc(-c2ccco2)s1)C1CCCCC1	-8	-9	5	-1	0	6	nt	nt
Cn1c(N2CCN(c3ccccn3)CC2)nc2c1c(=O)n(Cc1ccc(Cl)cc1)c(=O)n2C	2	127*	4	8	-3	8	23*	i
O=C(Nc1ccc2c(c1)OCCO2)C(C1CC1)n1c(=O)c(-c2ccccc2)nc2ccccc21 (centres undefined)	3	nt	-2	nt	nt	nt	nt	nt
O=C(c1ccc(-c2nnc(Nc3ccccc3)c3ccccc23)cc1)N1C[C@H]2C[C@H](C1)c1cccc(=O)n1C2	6	7	0	1	-6	6	79	i
COc1cccc(-c2ccc(NC(=O)C3CCCN(Cc4ccccn4)C3)cc2)c1 (centres undefined)	-4	nt	4	nt	nt	-3	106	i
SMILES	NOD2 RIPK2 PPI	Beta2AR agonist	ABHD5-PLIN5 inh	NTR1 ag	TLR4-MyD88 BLA	TLR9-MyD88 inh	B2AR ag CP1	B2AR FAP counter
COc1ccc(C2C3=C(CC(c4ccco4)CC3=O)Nc3ccccc3N2C(C)=O)cc1 (centres undefined)	-1	-1	11	1	2	-8	nt	nt
Cn1c(=N)n(CC(=O)c2ccc(Br)cc2)c2ccccc21	-3	43*	-5	0	nt	-2	16*	i
c1ccc(-c2nccc(-c3ccc(-n4cnc5ccccc54)cc3)n2)cc1	-10	71*	-5	8	3	4	96	i
CN(C(=O)c1ccc(NC(=O)Cc2cccc(NC(=O)C3CCN(C(=O)C4CCC4)CC3)c2)cc1)C1CC1	-17	-8	6	nt	nt	-4	113	i
COCc1ccc(CN2CCCC(C(=O)Nc3ccc(-c4cccc(OC)c4)cc3)C2)o1 (centres undefined)	-1	30	12	6	nt	-7	116	i
CCCCNC(=O)C1C(c2ccc(C(F)(F)F)cc2)=Nc2ccccc2N1C(C)=O (centres undefined)	-15	nt	-8	nt	nt	nt	nt	nt
Cc1ccc(S(=O)(=O)N2C3CCCCC3O[C@H]2CC(=O)c2cccs2)cc1 (some centres undefined)	-7	nt	1	nt	nt	nt	nt	nt
CC1=C(C(=O)N2CCCCCC2)CC(CC(=O)NC2CCCC2)C(=O)N1Cc1ccc(F)cc1 (centres undefined)	0	nt	-1	nt	nt	nt	nt	nt
COc1cccc(NS(=O)(=O)c2ccc3c(c2)CCCN3C(C)=O)c1	-14	47*	3	2	-4	-8	116	i
OC(C#Cc1ccccn1)c1cccs1 (centres undefined)	4	63*	-9	3	0	-2	118	i
CCCc1cc(=O)n2c(nc3ccccc32)[nH]1	-9	68*	4	0	1	-6	95	i
CC(C)(C)NC(=O)C(c1ccccc1)n1c(=O)c(-c2ccccc2)nc2ccccc21 (centres undefined)	-13	nt	-5	nt	nt	nt	nt	nt
O=C(c1ccc(OC2CCN(Cc3ccccc3C(F)(F)F)CC2)cc1)N1CCCCC1	-1	1	1	9	nt	-4	104	i
Cc1ccc(S(=O)(=O)N(C)CC(=O)N2CCN(c3ccccn3)CC2)cc1	-4	99*	-7	0	3	14	16*	i
C(=NN1CCCCCC1)c1ccc2c(c1)OCO2	-1	-5	0	nt	nt	-3	nt	nt
